Numbering of substitutions follows the chain as printed; changes in the protein carry UniProt numbers. The full ranking holds about 16,000 sequences; the median of “ka relative to ugcaugu” is about 0.096, and the highest 2% start at about 0.35. Shown is part of a subset that was picked to be rich in the highest values.

Sequences and labels used below:
T1: RBFOX1 RRM RbFoxmut (Fox-RRM*) (Homo sapiens, UniProt Q9NWB1 109-208, R118D;E147R;N151S;E152T)
T1 sequence: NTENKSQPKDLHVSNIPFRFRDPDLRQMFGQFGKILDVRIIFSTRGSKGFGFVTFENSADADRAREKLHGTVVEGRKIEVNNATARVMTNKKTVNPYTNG

B1: UCCUCCU (DNA:RNA)
RNA: GGGAGACCGGAAUUCAGAUUGUCCUCCUCCUUUAAAUCCCGUCGUAGCCACCA
DNA 1: CAATCTGAATTCCGGTCTCCC
DNA 2: TGGTGGCTACGACGGGATT
B2: UCUGGCC (DNA:RNA)
RNA: B1 RNA with C27U, U28G, C29G, U31C
DNA 1: CAATCTGAATTCCGGTCTCCC
DNA 2: TGGTGGCTACGACGGGATT
B3: UGGAUUG (DNA:RNA)
RNA: B1 RNA with C26G, C27G, U28A, C29U, C30U, U31G
DNA 1: CAATCTGAATTCCGGTCTCCC
DNA 2: TGGTGGCTACGACGGGATT
B4: UCCUGGA (DNA:RNA)
RNA: B1 RNA with C29G, C30G, U31A
DNA 1: CAATCTGAATTCCGGTCTCCC
DNA 2: TGGTGGCTACGACGGGATT
B5: UGGAUUC (DNA:RNA)
RNA: B1 RNA with C26G, C27G, U28A, C29U, C30U, U31C
DNA 1: CAATCTGAATTCCGGTCTCCC
DNA 2: TGGTGGCTACGACGGGATT
B6: UGGAGAU (DNA:RNA)
RNA: B1 RNA with C26G, C27G, U28A, C29G, C30A
DNA 1: CAATCTGAATTCCGGTCTCCC
DNA 2: TGGTGGCTACGACGGGATT
B7: UGGGAUC (DNA:RNA)
RNA: B1 RNA with C26G, C27G, U28G, C29A, C30U, U31C
DNA 1: CAATCTGAATTCCGGTCTCCC
DNA 2: TGGTGGCTACGACGGGATT
B8: CUGGAUC (DNA:RNA)
RNA: GGGAGACCGGAAUUCAGAUUGUCCCUGGAUCUUAAAUCCCGUCGUAGCCACCA
DNA 1: CAATCTGAATTCCGGTCTCCC
DNA 2: TGGTGGCTACGACGGGATT
B9: UGGAAUC (DNA:RNA)
RNA: B8 RNA with C25U, U26G, G28A
DNA 1: CAATCTGAATTCCGGTCTCCC
DNA 2: TGGTGGCTACGACGGGATT
B10: UGGAUCU (DNA:RNA)
RNA: B1 RNA with C26G, C27G, U28A, C29U
DNA 1: CAATCTGAATTCCGGTCTCCC
DNA 2: TGGTGGCTACGACGGGATT
B11: UGGAAUG (DNA:RNA)
RNA: B8 RNA with C25U, U26G, G28A, C31G
DNA 1: CAATCTGAATTCCGGTCTCCC
DNA 2: TGGTGGCTACGACGGGATT
B12: UGGAGUC (DNA:RNA)
RNA: B8 RNA with C25U, U26G, G28A, A29G
DNA 1: CAATCTGAATTCCGGTCTCCC
DNA 2: TGGTGGCTACGACGGGATT
B13: UGGAGAA (DNA:RNA)
RNA: B8 RNA with C25U, U26G, G28A, A29G, U30A, C31A
DNA 1: CAATCTGAATTCCGGTCTCCC
DNA 2: TGGTGGCTACGACGGGATT
B14: UGGACUC (DNA:RNA)
RNA: B8 RNA with C25U, U26G, G28A, A29C
DNA 1: CAATCTGAATTCCGGTCTCCC
DNA 2: TGGTGGCTACGACGGGATT
B15: CCAGUUC (DNA:RNA)
RNA: B8 RNA with U26C, G27A, A29U
DNA 1: CAATCTGAATTCCGGTCTCCC
DNA 2: TGGTGGCTACGACGGGATT
B16: UCAGAGG (DNA:RNA)
RNA: B8 RNA with C25U, U26C, G27A, U30G, C31G
DNA 1: CAATCTGAATTCCGGTCTCCC
DNA 2: TGGTGGCTACGACGGGATT
B17: CCAUUUC (DNA:RNA)
RNA: B8 RNA with U26C, G27A, G28U, A29U
DNA 1: CAATCTGAATTCCGGTCTCCC
DNA 2: TGGTGGCTACGACGGGATT
B18: UGAUAGC (DNA:RNA)
RNA: B8 RNA with C25U, U26G, G27A, G28U, U30G
DNA 1: CAATCTGAATTCCGGTCTCCC
DNA 2: TGGTGGCTACGACGGGATT
B19: UAUAGUG (DNA:RNA)
RNA: B8 RNA with C25U, U26A, G27U, G28A, A29G, C31G
DNA 1: CAATCTGAATTCCGGTCTCCC
DNA 2: TGGTGGCTACGACGGGATT
B20: AGUGAUA (DNA:RNA)
RNA: B8 RNA with C25A, U26G, G27U, C31A
DNA 1: CAATCTGAATTCCGGTCTCCC
DNA 2: TGGTGGCTACGACGGGATT
B21: UAGGGUG (DNA:RNA)
RNA: B8 RNA with C25U, U26A, A29G, C31G
DNA 1: CAATCTGAATTCCGGTCTCCC
DNA 2: TGGTGGCTACGACGGGATT
B22: UCCACGA (DNA:RNA)
RNA: B1 RNA with U28A, C30G, U31A
DNA 1: CAATCTGAATTCCGGTCTCCC
DNA 2: TGGTGGCTACGACGGGATT
B23: CGAGCCU (DNA:RNA)
RNA: B1 RNA with U25C, C26G, C27A, U28G
DNA 1: CAATCTGAATTCCGGTCTCCC
DNA 2: TGGTGGCTACGACGGGATT
B24: UGGAUGA (DNA:RNA)
RNA: B8 RNA with C25U, U26G, G28A, A29U, U30G, C31A
DNA 1: CAATCTGAATTCCGGTCTCCC
DNA 2: TGGTGGCTACGACGGGATT
B25: CGGAUGA (DNA:RNA)
RNA: B8 RNA with U26G, G28A, A29U, U30G, C31A
DNA 1: CAATCTGAATTCCGGTCTCCC
DNA 2: TGGTGGCTACGACGGGATT
B26: UGAUGGA (DNA:RNA)
RNA: B1 RNA with C26G, C27A, C29G, C30G, U31A
DNA 1: CAATCTGAATTCCGGTCTCCC
DNA 2: TGGTGGCTACGACGGGATT
B27: GGGUGGA (DNA:RNA)
RNA: B8 RNA with C25G, U26G, G28U, A29G, U30G, C31A
DNA 1: CAATCTGAATTCCGGTCTCCC
DNA 2: TGGTGGCTACGACGGGATT
B28: AAAUCUG (DNA:RNA)
RNA: B1 RNA with U25A, C26A, C27A, C30U, U31G
DNA 1: CAATCTGAATTCCGGTCTCCC
DNA 2: TGGTGGCTACGACGGGATT
B29: UCACACA (DNA:RNA)
RNA: B1 RNA with C27A, U28C, C29A, U31A
DNA 1: CAATCTGAATTCCGGTCTCCC
DNA 2: TGGTGGCTACGACGGGATT

This assay deals with T1, RBFOX1 RRM RbFoxmut (Fox-RRM*). The assay can be described thus: EMSA; HiTS-Eq, 1 nM pool, 10 min; buffer printed only for the single-RNA assays: 10 mM Tris pH 7.5, 150 mM NaCl, 3.4 mM EDTA, 0.001% NP-40, 30 C. To be noted: tags: His6 N-terminal (pET28a); label: 5' 32P. The method in brief: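 These values rest on relative association constants, computed from read-count changes of each RNA species versus the control reaction and normalised to the cognate motif. Reads came from free RNA recovered by 8% native PAGE after purified RbFox RRM (wild type or mutant) at increasing concentrations was equilibrated for 10 min in 50 µL with 1 nM of a 5′-radiolabelled pool with 7 randomized nucleotides and DNA-annealed flanks.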
On the technique in general: In EMSA bound probe runs differently from free probe, usually more slowly.
B1: the binding signal is 0.0641 KA relative to UGCAUGU.
The figure for B2 is 0.161 KA relative to UGCAUGU; for B3 it is 0.526 KA relative to UGCAUGU.
The figure for B4 is 0.0709 KA relative to UGCAUGU; for B5 it is 0.139 KA relative to UGCAUGU.
The figure for B6 is 0.094 KA relative to UGCAUGU; for B7 it is 0.357 KA relative to UGCAUGU.
Turning to B8, the binding signal was 0.274 KA relative to UGCAUGU.
B9: the binding signal is 0.458 KA relative to UGCAUGU.
The figure for B10 is 0.259 KA relative to UGCAUGU; for B11 it is 1.66 KA relative to UGCAUGU; for B12 it is 0.18 KA relative to UGCAUGU.
The figure for B13 is 0.0999 KA relative to UGCAUGU; for B14 it is 0.0856 KA relative to UGCAUGU; for B15 it is 0.073 KA relative to UGCAUGU.
The figure for B16 is 0.0974 KA relative to UGCAUGU; for B17 it is 0.0493 KA relative to UGCAUGU.
On to B18, for which the binding signal was 0.0858 KA relative to UGCAUGU.
In the case of B19, the binding signal is 0.137 KA relative to UGCAUGU.
In the case of B20, the binding signal is 0.133 KA relative to UGCAUGU.
As for B21, the figure is 0.149 KA relative to UGCAUGU; as for B22, 0.0743 KA relative to UGCAUGU.
The figure for B23 is 0.103 KA relative to UGCAUGU.
The figure for B24 is 0.401 KA relative to UGCAUGU.
B25: the binding signal is 0.235 KA relative to UGCAUGU.
As for B26, the figure is 0.0611 KA relative to UGCAUGU; as for B27, 0.0811 KA relative to UGCAUGU; as for B28, 0.0533 KA relative to UGCAUGU.
As for B29, the figure is 0.0876 KA relative to UGCAUGU.

For the origin of these results see PMC9911399, “Two distinct binding modes provide the RNA-binding protein RbFox with extraordinary sequence specificity”.
